Source: PubChem BioAssay (Tox21)
Records with an inconclusive call do not appear. Calls of active or inactive are those of the source. Unless noted, calls come from the whole dose curve; as a rule, active = well fitted curve in the direction sought with a large enough effect in the repeat runs; inconclusive = weak or mixed curves; inactive = no such curve, though single readings can be large; an effect the other way counts as inactive or inconclusive.

Columns and labels:
[1] = qHTS assay to identify small molecule antagonists of the retinoid-related orphan receptor gamma (ROR-gamma) signaling pathway - cell viability counter screen (AID 1159520); note: nearly all actives have a fitted effect of over 50% in size; note: potency is the fitted concentration of half-maximal effect
Procedure, shortened: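 Tet-on ROR gamma CHO cells were given compounds for 2 hr, then doxycycline hyclate at 1 uM final, and incubated 16 hr at 37 C. Viability was measured as ATP content by CellTiter-Glo luminescence.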

[2] = molecular target: Nuclear receptor ROR-gamma (Homo sapiens) (UniProt P51449); experiment: qHTS assay to identify small molecule antagonists of the retinoid-related orphan receptor gamma (ROR-gamma) signaling pathway (AID 1159521; note: nearly all actives have a fitted effect of over 50% in size; note: potency is the fitted concentration of half-maximal effect)
Procedure, shortened: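 Readout: ONE-Glo luciferase luminescence, 30 min at room temperature. System: Tet-on RORγ CHO, RORE-LUC. Sequence: compound 2 h, doxycycline 1 uM final, 16 h at 37 C.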

[3] = qHTS assay to identify small molecule agonists of the AP-1 signaling pathway - cell viability counter screen (AID 1159525; calls by dose curve; note: nearly all actives have a fitted effect of over 55% in size; note: potency is the fitted concentration of half-maximal effect)
Procedure, shortened: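 Same-well cytotoxicity counter screen of the Tox21 10K library in ME-180 cells. The readout is ATP-dependent luminescence after 5 h compound treatment. Data are normalised to DMSO and tetra n-octyl ammonium bromide controls.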

[4] = qHTS assay to identify small molecule agonists of the RXR signaling pathway - cell viability counter screen (AID 1159529); note: nearly all actives have a fitted effect of over 50% in size; note: potency is the fitted concentration of half-maximal effect
Procedure, shortened: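 Tox21 10K compounds were tested for cytotoxicity against GeneBLAzer RXR-alpha HEK 293T cells grown in 2% charcoal-stripped FBS. Exposure lasted 16 hr at 37 C, 5% CO2; viability read by CellTiter-Glo luminescence.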

[5] = qHTS assay to identify small molecule antagonists of the retinoid acid receptor (RAR) signaling pathway - cell viability counter screen (AID 1159551); note: nearly all actives have a fitted effect of over 35% in size; note: potency is the fitted concentration of half-maximal effect
Procedure, shortened: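 C3RL4 RARE-luciferase line; cpds + retinol 1 uM final, 6 h, 37 C/5% CO2; CellTiter-Glo ATP luminescence, 30 min RT.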

[6] = qHTS assay to identify small molecule antagonists of the estrogen related receptor (ERR) signaling pathway from Tox21 library - cell viability counter screen (AID 1224834); note: nearly all actives have a fitted effect of over 30% in size; note: potency is the fitted concentration of half-maximal effect
Procedure, shortened: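 Multiplexed viability counter screen in ERR cells: 17.5 h compound exposure at 37 C, CellTiter-Fluor added, 30 min at 37 C/5% CO2, fluorescence read.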

[7] = molecular target: Luciferin 4-monooxygenase (Photinus pyralis) (UniProt P08659); experiment: qHTS assay to identify small molecule inhibitors of firefly luciferase (AID 1224835); note: nearly all actives have a fitted effect of over 25% in size; note: potency is the fitted concentration of half-maximal effect
Chain of Luciferin 4-monooxygenase (Photinus pyralis) (P08659 whole entry, looked up): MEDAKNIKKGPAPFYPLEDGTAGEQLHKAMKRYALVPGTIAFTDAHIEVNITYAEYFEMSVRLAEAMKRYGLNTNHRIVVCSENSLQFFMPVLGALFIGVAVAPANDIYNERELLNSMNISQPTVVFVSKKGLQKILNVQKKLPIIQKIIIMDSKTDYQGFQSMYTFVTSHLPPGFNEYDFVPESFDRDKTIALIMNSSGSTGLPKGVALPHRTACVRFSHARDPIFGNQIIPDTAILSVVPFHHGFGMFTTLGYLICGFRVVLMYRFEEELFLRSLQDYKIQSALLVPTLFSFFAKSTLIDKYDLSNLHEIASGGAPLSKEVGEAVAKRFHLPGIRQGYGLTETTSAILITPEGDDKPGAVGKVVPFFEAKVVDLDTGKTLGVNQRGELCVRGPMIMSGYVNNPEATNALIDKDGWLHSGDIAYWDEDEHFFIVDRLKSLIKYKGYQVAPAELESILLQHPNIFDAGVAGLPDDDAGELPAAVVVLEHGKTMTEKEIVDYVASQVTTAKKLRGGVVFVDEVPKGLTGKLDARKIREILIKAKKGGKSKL
Procedure, shortened: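 Biochemical qHTS: compounds run as interplate titrations against purified firefly enzyme, with D-luciferin and ATP each at its KM concentration. Light output recorded by CCD imaging.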

[8] = qHTS assay to identify small molecule agonists of the constitutive androstane receptor (CAR) signaling pathway - cell viability counter screen (AID 1224836); note: nearly all actives have a fitted effect of over 45% in size; note: potency is the fitted concentration of half-maximal effect
Procedure, shortened: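 Fluorescence from CellTiter-Fluor indicates live cells after 23 h exposure. The human hepatoma line expresses hCAR and a CYP2B6-2.2kb reporter. Incubation medium contains 0.75 uM PK11195 (final).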

[9] = qHTS assay to identify small molecule antagonists of the constitutive androstane receptor (CAR) signaling pathway - cell viability counter screen (AID 1224837); note: nearly all actives have a fitted effect of over 45% in size; note: potency is the fitted concentration of half-maximal effect
Procedure, shortened: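 Read-out: CellTiter-Fluor fluorescence after 23 hr at 37 C/5% CO2. Cells: HepG2 double-stable for hCAR and CYP2B6-2.2kb. Compounds tested at 15 concentrations in the presence of CITCO, final concentration 50 nM.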

[10] = molecular target: Retinoic acid receptor RXR-alpha (Homo sapiens) (UniProt P19793); experiment: qHTS assay to identify small molecule agonists of the RXR signaling pathway (AID 1159527; calls by dose curve; note: % is set by controls: 0 for no effect and ±100 for the full control effect; nearly all actives have a fitted effect of over 35% in size)
Chain of Retinoic acid receptor RXR-alpha (Homo sapiens) (P19793 whole entry, looked up): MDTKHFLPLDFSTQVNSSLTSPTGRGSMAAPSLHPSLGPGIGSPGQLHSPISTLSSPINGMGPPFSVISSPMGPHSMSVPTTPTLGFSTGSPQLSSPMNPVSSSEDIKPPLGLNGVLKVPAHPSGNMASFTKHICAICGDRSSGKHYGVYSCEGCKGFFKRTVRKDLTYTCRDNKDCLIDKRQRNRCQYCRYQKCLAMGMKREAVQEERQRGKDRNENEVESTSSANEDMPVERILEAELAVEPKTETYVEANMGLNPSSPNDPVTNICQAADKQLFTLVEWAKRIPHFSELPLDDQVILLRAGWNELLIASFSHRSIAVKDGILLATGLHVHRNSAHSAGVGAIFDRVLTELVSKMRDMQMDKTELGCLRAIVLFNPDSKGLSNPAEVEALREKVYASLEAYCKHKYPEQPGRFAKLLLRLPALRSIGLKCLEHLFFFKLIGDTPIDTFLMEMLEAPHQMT
Procedure, shortened: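 Reporter activation is measured as beta-lactamase activity via FRET substrate cleavage (emission 460/530 nm) in HEK 293T cells expressing an RXR-alpha-driven bla construct, following 16 hr compound exposure at 37 C.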

[11] = qHTS assay to identify small molecule antagonists of the retinoic acid receptor (RAR) signaling pathway (AID 1159552; note: nearly all actives have a fitted effect of over 50% in size; note: potency is the fitted concentration of half-maximal effect)
Procedure, shortened: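 Overnight-plated C3RL4 reporter cells get compound, then retinol to 1 uM final; plates sit 6 hr at 37 C, 5% CO2. A luciferase reagent is added and light output recorded after 30 min at room temperature.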

[12] = qHTS assay to identify small molecule antagonists of the vitamin D receptor (VDR) signaling pathway - cell viability counter screen (AID 743225)
Procedure, shortened: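 Cytotoxicity toward the VDR-bla HEK 293T line was scored by ATP-based CellTiter-Glo luminescence, read in the wells already used for the beta-lactamase readout after 16 h compound treatment under 3 nM 1-alpha,25-dihydroxyvitamin D3 stimulation.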

[13] = qHTS assay to identify small molecule agonists of the retinoic acid receptor (RAR) signaling pathway (AID 1159553); note: % is set by controls: 0 for no effect and ±100 for the full control effect
Procedure, shortened: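 RARE-luc C3RL4 cells; overnight attachment 37 C/5% CO2; compound (DMSO) 6 hr; luciferase reagent, 30 min RT; luminescence read-out.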

[14] = qHTS assay to identify small molecule antagonists of the estrogen related receptor (ERR) signaling pathway - cell viability counter screen (AID 1224818); note: series mostly up to about 46 µM; % is set by controls: 0 for no effect and ±100 for the full control effect
Procedure, shortened: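 Fluorescence from CellTiter-Fluor, read 30 min after reagent addition at 37 C, measured viability of ERR cells exposed to compounds for 17.5 h. Cells had settled 6 h before dosing.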

[15] = qHTS assay to identify small molecule agonists of the AP-1 signaling pathway (AID 1159526; calls by dose curve; note: % is set by controls: 0 for no effect and ±100 for the full control effect)
[16] = qHTS assay to identify small molecule antagonists of the estrogen related receptor signaling pathway with the pleiotropic PPARgamma coactivator (PGC) cell viability counter screen (AID 1224822; note: series mostly up to about 46 µM; % is set by controls: 0 for no effect and ±100 for the full control effect)
Procedure, shortened: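 Fluorescence read-out of CellTiter-Fluor after 30 min at 37 C; PGC/ERR cells, 2,000 per well, had been exposed to DMSO-dissolved compounds for 17.5 h following a 6 h pre-incubation.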

Cc1ccc(S(=O)(=O)C(I)I)cc1
active: Potency [1] 17.2 µM | Potency [2] 6.11 µM | Potency [3] 17.4 µM | Potency [4] 12.3 µM | Potency [5] 43.3 µM | Potency [6] 61.1 µM | Potency [7] 39.9 µM | Potency [8] 48.6 µM | Potency [9] 34.4 µM

CCOC=C(C(=O)OCC)C(=O)OCC
inactive: Potency [1] | Potency [2] | Potency [3] | Potency [10] | Potency [5] | Potency [6] | Potency [7] | Potency [8] | Potency [9]

CC(O)(c1ccc(Cl)cc1)c1ccc(Cl)cc1
active: Potency [3] 54.9 µM | Potency [11] 61.1 µM | Potency [6] 61.1 µM
inactive: Potency [1] | Potency [2] | Potency [7] | Potency [8]

N#Cc1nc(Cl)c(Cl)c(Cl)c1Cl
inactive: Potency [7]
active: Potency [12] 19.5 µM | Potency [1] 1.93 µM | Potency [2] 2.73 µM | Potency [4] 15.5 µM | Potency [6] 27.3 µM | Potency [8] 43.3 µM | Potency [9] 27.3 µM

Nc1ccc2c(S(=O)(=O)O)cccc2c1S(=O)(=O)O
inactive: Potency [1] | Potency [2] | Potency [3] | Potency [10] | Potency [4] | Potency [11] | Potency [6] | Potency [7] | Potency [9]

NCc1cccc(C2CCN(C(=O)c3ccc(C#Cc4ccccc4F)o3)CC2)c1
active: Potency [12] 34.7 µM | Potency [1] 43.3 µM | Potency [2] 34.4 µM | Potency [3] 54.9 µM | Potency [4] 13.8 µM | Potency [5] 68.6 µM | Potency [6] 68.6 µM | Potency [9] 68.6 µM
inactive: Potency [13] | Potency [7]

Clc1cccc(Cl)n1
inactive: Potency [1] | Potency [2] | Potency [3] | Potency [10] | Potency [4] | Potency [5] | Potency [6] | Potency [7] | Potency [8] | Potency [9]

C=C1C(CCl)(CCl)C2(Cl)C(Cl)C(Cl)C1(Cl)C2(Cl)Cl (stereo not given)
active: Potency [12] 48.4 µM | Potency [1] 60.4 µM | Potency [2] 48 µM | Potency [3] 43.1 µM | Potency [4] 24.3 µM
inactive: Potency [5] | Potency [7] | Potency [8]

Nc1ccc(Cl)c([N+](=O)[O-])c1
inactive: Potency [1] | Potency [3] | Potency [10] | Potency [4] | Potency [5] | Potency [11] | Potency [7] | Potency [8]
active: Potency [2] 38.6 µM

COc1cc2ncnc(Nc3cccc(Cl)c3)c2cc1OC
inactive: activity, negative = cytotoxicity [1] -2.63% [at 19 µM] | activity change, negative = inhibition [2] -11.5% [at 19 µM] | viability change, negative = cytotoxic [3] -9.86% [at 15.8 µM] | activation [10] -15.1% [at 15.8 µM] | activity change, negative = cytotoxicity [4] -0.839% [at 15.8 µM] | Potency [14] | viability change, negative = cytotoxic [6] -12.2% [at 19 µM] | activity change, negative = inhibition [7] -1.79% [at 23.6 µM] | viability change, negative = cytotoxic [8] -10.2% [at 19 µM] | activity change, negative = cytotoxicity [9] -20.1% [at 19 µM]

NC(=O)C1CO1 (stereo not given)
inactive: Potency [1] | Potency [2] | Potency [3] | Potency [10] | Potency [11] | Potency [6] | Potency [7] | Potency [8] | Potency [9]

O=C1OC2(c3ccccc31)c1ccc(O)c(Br)c1Oc1c2ccc(O)c1Br
active: Potency [7] 35.6 µM
inactive: Potency [1] | Potency [2] | Potency [3] | Potency [4] | Potency [9]

[Cl][Dy]([Cl])[Cl]
inactive: Potency [1] | Potency [2] | Potency [3] | Potency [5] | Potency [6] | Potency [8] | Potency [9]
active: Potency [7] 28.3 µM

N#CCCOCCC#N
inactive: Potency [1] | Potency [2] | Potency [3] | Potency [10] | Potency [4] | Potency [6] | Potency [7] | Potency [8]

O=C1OC(O)C(C(Cl)Cl)=C1Cl (stereo not given)
inactive: Potency [3] | Potency [5] | Potency [7] | Potency [8] | Potency [9]
active: Potency [1] 7.07 µM | Potency [2] 14.1 µM

CCCCCCCCCC[N+](C)(CCCCCCCCCC)CCC[Si](OC)(OC)OC
active: Potency [1] 24.3 µM | Potency [2] 21.7 µM | Potency [4] 21.9 µM | Potency [11] 61.1 µM | Potency [7] 79.6 µM
inactive: Potency [8] | Potency [9]

C=C(C)CCO
inactive: Potency [1] | Potency [2] | Potency [3] | Potency [10] | Potency [5] | Potency [6] | Potency [7] | Potency [8] | Potency [9]

NCc1ccco1
inactive: Potency [1] | Potency [2] | Potency [3] | Potency [10] | Potency [4] | Potency [6] | Potency [7] | Potency [8] | Potency [9]

O=C(N[C@H](CO)[C@H](O)c1ccc([N+](=O)[O-])cc1)C(Cl)Cl
inactive: Potency [1] | Potency [2] | Potency [15] | Potency [10] | Potency [4] | Potency [13] | Potency [14] | Potency [16] | Potency [6] | Potency [7] | Potency [8] | Potency [9]

CC(=O)Nc1ccc(N=Nc2cc(C)ccc2O)cc1
inactive: Potency [1] | Potency [2] | Potency [3] | Potency [4] | Potency [5] | Potency [11] | Potency [9]
active: Potency [7] 3.17 µM

CCc1c(C)cc(N)c(CC)c1N
inactive: Potency [1] | Potency [2] | Potency [3] | Potency [10] | Potency [4] | Potency [5] | Potency [6] | Potency [7] | Potency [8] | Potency [9]

Cc1ccc(C=O)cc1
inactive: Potency [1] | Potency [2] | Potency [3] | Potency [10] | Potency [4] | Potency [5] | Potency [6] | Potency [7] | Potency [8] | Potency [9]

CCCCCCCCSCc1cc(C)c(O)c(CSCCCCCCCC)c1
active: Potency [2] 61.1 µM
inactive: Potency [1] | Potency [5] | Potency [6] | Potency [7] | Potency [8] | Potency [9]

CCCCNc1ccc(NCCCC)c2c1C(=O)c1ccccc1C2=O
inactive: activity, negative = cytotoxicity [1] -0.683% [at 19 µM] | activity change, negative = inhibition [2] -8.88% [at 19 µM] | viability change, negative = cytotoxic [3] -8.5% [at 15.8 µM] | activation [10] 10.8% [at 15.8 µM] | activity change, negative = cytotoxicity [4] 10.1% [at 15.8 µM] | activity change, negative = cytotoxicity [5] 0.361% [at 19 µM] | activity, negative = inhibition [11] -19% [at 19 µM] | viability change, negative = cytotoxic [6] -12.4% [at 19 µM] | viability change, negative = cytotoxic [8] -17.5% [at 19 µM]

CCCCCCCCCCCC(=O)Cl
active: Potency [7] 39.9 µM
inactive: Potency [1] | Potency [2] | Potency [3] | Potency [5] | Potency [6] | Potency [8]
